Assay results as given in the supplement of paper PMC6411743.
± gives the standard deviation of the averaged measurements. About 5,400 targets were measured; listed, in parts, are those with the largest changes and a random draw of the rest.

Compound: Nc1nc2c(ncn2[C@@H]2O[C@H](COP(=O)(O)OP(=O)(O)OP(=O)(O)O)[C@@H](O)[C@H]2O)c(=O)[nH]1 [guanosine triphosphate]
Experiment: NP40-soluble protein abundance relative to vehicle (solubility fold change) (ratio); higher = more soluble protein in presence of GTP
Procedure, shortened: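 Values are fold changes against the detergent-processed vehicle, based on vsn-normalised intensities. Jurkat crude lysate was treated at eight concentrations from 0.1 to 10 mM (10 min at room temperature, then 3 min at 37 °C), solubilised with 0.8% NP40 and benzonase, ultracentrifuged and analysed by TMT-labelled LC-MS/MS over three independent experiments.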

Sequence of UniProt Q9NVP1 (Q9NVP1 whole entry): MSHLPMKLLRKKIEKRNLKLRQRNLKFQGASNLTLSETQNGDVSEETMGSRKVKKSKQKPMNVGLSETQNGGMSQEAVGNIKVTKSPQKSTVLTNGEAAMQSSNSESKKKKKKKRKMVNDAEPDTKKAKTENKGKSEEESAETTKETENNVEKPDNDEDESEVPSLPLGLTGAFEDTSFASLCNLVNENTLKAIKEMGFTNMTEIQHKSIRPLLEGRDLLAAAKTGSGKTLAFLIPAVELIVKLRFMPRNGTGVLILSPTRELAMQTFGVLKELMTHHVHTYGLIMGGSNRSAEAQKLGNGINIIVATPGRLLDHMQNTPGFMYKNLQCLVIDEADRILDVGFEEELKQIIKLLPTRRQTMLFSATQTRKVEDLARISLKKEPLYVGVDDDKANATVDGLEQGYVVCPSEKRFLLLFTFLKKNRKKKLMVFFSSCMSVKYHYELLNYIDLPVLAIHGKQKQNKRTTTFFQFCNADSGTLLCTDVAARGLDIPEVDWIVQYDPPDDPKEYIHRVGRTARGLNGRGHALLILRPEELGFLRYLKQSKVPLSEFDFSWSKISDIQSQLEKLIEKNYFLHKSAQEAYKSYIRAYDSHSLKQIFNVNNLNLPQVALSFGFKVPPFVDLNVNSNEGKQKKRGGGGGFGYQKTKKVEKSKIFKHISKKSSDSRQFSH
Sequence of UniProt Q96JM7 (Q96JM7 whole entry): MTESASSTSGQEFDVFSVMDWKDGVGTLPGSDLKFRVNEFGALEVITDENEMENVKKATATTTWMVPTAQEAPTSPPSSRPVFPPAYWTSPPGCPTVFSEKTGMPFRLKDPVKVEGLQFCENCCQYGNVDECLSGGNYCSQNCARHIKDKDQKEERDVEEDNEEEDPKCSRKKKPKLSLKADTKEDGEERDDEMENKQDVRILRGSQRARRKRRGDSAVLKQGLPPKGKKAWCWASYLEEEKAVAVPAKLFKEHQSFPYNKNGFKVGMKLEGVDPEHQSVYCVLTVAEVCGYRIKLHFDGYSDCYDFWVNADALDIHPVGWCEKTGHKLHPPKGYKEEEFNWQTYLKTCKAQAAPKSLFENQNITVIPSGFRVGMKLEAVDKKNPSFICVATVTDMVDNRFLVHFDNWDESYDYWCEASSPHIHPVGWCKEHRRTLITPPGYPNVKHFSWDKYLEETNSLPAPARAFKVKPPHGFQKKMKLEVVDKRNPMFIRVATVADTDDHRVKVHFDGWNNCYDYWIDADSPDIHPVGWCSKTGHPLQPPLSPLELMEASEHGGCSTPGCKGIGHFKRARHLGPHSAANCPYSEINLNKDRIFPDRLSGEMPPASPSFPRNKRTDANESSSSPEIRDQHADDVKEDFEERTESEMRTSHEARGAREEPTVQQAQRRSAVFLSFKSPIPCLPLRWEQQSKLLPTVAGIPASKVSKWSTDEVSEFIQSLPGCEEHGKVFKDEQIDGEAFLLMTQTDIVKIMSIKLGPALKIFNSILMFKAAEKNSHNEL
Sequence of UniProt Q9Y5K8 (Q9Y5K8 whole entry): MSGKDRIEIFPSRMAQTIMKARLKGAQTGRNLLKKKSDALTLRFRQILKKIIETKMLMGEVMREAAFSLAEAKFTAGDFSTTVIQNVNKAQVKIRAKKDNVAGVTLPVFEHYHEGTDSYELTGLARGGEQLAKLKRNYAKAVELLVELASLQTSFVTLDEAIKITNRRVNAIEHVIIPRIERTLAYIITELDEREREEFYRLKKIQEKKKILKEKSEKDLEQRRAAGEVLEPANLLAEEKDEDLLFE
Sequence of UniProt Q9UQN3 (Q9UQN3 whole entry): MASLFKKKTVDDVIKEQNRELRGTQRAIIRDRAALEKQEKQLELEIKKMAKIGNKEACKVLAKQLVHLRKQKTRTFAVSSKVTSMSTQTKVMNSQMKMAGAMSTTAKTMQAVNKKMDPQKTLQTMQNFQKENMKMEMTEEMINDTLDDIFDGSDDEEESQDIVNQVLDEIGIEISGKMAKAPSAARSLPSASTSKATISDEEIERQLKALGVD
Sequence of UniProt Q96ES7 (Q96ES7 whole entry): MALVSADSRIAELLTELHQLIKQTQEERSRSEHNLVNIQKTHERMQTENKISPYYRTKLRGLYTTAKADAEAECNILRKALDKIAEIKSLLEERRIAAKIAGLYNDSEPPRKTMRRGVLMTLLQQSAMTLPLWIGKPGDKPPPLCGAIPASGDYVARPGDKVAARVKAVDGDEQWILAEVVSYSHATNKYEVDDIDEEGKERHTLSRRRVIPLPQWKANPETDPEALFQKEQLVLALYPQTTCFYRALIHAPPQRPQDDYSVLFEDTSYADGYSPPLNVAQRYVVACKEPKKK
Sequence of UniProt Q9UII2 (Q9UII2 whole entry): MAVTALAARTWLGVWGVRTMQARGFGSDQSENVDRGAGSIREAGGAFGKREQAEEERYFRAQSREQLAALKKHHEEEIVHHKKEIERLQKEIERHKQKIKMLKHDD
Sequence of UniProt Q96I99 (Q96I99 whole entry): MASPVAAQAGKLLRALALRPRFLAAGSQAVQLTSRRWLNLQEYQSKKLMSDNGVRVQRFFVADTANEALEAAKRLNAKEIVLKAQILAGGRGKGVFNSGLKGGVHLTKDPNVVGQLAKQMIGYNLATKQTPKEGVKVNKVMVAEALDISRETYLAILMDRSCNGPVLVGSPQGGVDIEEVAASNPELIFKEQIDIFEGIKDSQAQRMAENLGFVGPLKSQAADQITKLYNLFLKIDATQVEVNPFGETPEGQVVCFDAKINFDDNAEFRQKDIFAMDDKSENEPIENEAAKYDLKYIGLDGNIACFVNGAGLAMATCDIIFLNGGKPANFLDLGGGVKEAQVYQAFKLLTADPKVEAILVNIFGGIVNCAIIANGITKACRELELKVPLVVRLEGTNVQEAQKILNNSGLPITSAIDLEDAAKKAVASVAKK
Sequence of UniProt Q92917 (Q92917 whole entry): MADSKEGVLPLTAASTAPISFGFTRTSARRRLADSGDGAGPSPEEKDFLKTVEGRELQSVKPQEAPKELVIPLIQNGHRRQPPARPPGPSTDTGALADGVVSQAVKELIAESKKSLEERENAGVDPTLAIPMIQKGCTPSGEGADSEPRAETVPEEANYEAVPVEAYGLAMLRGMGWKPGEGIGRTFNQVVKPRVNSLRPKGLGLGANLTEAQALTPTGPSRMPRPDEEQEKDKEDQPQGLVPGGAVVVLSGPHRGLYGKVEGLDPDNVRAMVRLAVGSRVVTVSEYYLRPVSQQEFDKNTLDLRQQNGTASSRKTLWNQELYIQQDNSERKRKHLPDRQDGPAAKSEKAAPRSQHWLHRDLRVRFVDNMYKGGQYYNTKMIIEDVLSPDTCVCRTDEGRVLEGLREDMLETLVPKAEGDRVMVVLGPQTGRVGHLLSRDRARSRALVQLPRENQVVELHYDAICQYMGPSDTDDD
Sequence of UniProt Q9NS23 (Q9NS23 whole entry): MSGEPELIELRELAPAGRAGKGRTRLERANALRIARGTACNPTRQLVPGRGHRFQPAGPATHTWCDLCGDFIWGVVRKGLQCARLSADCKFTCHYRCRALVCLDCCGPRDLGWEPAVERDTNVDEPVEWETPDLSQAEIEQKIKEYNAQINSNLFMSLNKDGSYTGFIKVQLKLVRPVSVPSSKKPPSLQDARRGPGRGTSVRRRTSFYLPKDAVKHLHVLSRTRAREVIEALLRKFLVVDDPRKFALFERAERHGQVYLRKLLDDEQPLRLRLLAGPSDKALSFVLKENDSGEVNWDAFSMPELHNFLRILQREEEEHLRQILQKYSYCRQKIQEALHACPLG
Sequence of UniProt Q9NPF5 (Q9NPF5 whole entry): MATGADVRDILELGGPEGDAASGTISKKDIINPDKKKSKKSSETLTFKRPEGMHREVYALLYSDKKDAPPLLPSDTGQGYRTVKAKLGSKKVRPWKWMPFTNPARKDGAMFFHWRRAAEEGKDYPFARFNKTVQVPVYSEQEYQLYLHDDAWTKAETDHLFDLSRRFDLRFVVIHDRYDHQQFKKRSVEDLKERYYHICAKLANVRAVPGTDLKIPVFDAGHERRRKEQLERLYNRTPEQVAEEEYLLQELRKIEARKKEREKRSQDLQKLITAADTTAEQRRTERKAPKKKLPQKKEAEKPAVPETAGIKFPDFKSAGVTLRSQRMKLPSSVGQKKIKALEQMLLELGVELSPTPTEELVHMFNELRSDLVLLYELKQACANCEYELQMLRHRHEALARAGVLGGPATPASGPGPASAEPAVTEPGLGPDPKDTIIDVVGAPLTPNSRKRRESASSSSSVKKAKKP
Sequence of UniProt Q9NQS7 (Q9NQS7 whole entry): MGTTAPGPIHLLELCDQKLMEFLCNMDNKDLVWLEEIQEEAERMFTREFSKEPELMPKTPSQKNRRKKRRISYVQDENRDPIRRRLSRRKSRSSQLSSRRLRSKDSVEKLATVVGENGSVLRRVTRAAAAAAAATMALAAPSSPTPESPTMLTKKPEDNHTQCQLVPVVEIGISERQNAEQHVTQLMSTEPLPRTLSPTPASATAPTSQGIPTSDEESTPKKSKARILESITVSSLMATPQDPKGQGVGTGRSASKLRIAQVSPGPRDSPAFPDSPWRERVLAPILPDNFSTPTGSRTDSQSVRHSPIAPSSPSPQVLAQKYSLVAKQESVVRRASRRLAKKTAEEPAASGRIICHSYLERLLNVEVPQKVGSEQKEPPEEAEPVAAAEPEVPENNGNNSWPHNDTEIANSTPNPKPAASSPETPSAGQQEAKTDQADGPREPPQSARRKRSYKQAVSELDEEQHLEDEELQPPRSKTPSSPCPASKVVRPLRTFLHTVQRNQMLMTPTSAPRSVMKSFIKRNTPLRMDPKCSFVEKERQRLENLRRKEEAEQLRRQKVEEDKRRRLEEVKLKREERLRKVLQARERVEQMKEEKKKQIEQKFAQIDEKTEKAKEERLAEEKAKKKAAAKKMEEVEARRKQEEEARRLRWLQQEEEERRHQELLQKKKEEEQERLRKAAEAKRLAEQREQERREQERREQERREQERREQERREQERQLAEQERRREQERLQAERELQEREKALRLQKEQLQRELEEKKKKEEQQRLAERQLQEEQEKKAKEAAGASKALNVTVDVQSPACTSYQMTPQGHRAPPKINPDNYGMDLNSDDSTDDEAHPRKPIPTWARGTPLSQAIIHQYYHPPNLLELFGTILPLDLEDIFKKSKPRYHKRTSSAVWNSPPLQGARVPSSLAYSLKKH

Target	NP40-soluble protein abundance (concentration: 0.1mM)	NP40-soluble protein abundance (concentration: 0.5mM)	NP40-soluble protein abundance (concentration: 1mM)	NP40-soluble protein abundance (concentration: 2mM)	NP40-soluble protein abundance (concentration: 4mM)	NP40-soluble protein abundance (concentration: 6mM)	NP40-soluble protein abundance (concentration: 8mM)	NP40-soluble protein abundance (concentration: 10mM)
UniProt Q9UII2	0.946 ± 0.08	0.972 ± 0.11	1.01 ± 0.078	0.936 ± 0.1	0.875 ± 0.1	0.908 ± 0.14	0.93 ± 0.07	0.963 ± 0.07
UniProt Q9HD33|Q9HD33-2	1.01 ± 0.017	1.16 ± 0.087	1.34 ± 0.23	1.55 ± 0.39	1.7 ± 0.52	1.86 ± 0.49	2.03 ± 0.59	2.05 ± 0.64
UniProt Q96JM7|Q96JM7-2	1.13 ± 0.15	1.14 ± 0.016	1.08 ± 0.16	1.13 ± 0.078	1.1 ± 0.2	1.23 ± 0.031	1.11 ± 0.056	1.15 ± 0.073
DMAP1 (UniProt Q9NPF5)	1.04 ± 0.056	1.06 ± 0.059	1.11 ± 0.079	1.17 ± 0.099	1.22 ± 0.12	1.24 ± 0.15	1.29 ± 0.2	1.26 ± 0.18
ATP6V1D (UniProt Q9Y5K8)	1.04 ± 0.016	1.06 ± 0.03	1.04 ± 0.03	1.06 ± 0.022	1.056 ± 0.0052	1.03 ± 0.05	1.02 ± 0.045	0.992 ± 0.018
UniProt Q9NQS7|Q9NQS7-2	1.16 ± 0.11	1.2 ± 0.24	1.31 ± 0.089	1.28 ± 0.14	1.49 ± 0.21	1.6 ± 0.17	1.72 ± 0.11	1.97 ± 0.29
CHMP2B (UniProt Q9UQN3)	0.905 ± 0.051	0.909 ± 0.092	0.989 ± 0.079	0.931 ± 0.15	0.938 ± 0.12	0.967 ± 0.14	0.953 ± 0.085	0.932 ± 0.11
SUCLG2 (UniProt Q96I99)	0.959 ± 0.049	0.966 ± 0.053	0.933 ± 0.043	0.901 ± 0.06	0.889 ± 0.059	0.889 ± 0.052	0.886 ± 0.048	0.871 ± 0.068
UniProt Q9BTY7	0.967 ± 0.086	0.856 ± 0.056	1.07 ± 0.088	1.05 ± 0.033	1.03 ± 0.082	0.998 ± 0.049	0.924 ± 0.18	1.03 ± 0.14
UniProt Q9NS23|Q9NS23-2|Q9NS23-3|Q9NS23-4|Q9NS23-5	0.978 ± 0.032	1.03 ± 0.098	1.04 ± 0.051	1.04 ± 0.058	1.05 ± 0.09	1.01 ± 0.022	0.971 ± 0.056	0.968 ± 0.11
DDX18 (UniProt Q9NVP1)	1.084 ± 0.0038	1.11 ± 0.024	1.08 ± 0.021	1.2 ± 0.071	1.42 ± 0.057	1.55 ± 0.061	1.69 ± 0.043	1.94 ± 0.066
GPKOW (UniProt Q92917)	0.974 ± 0.07	0.995 ± 0.067	1.02 ± 0.077	0.975 ± 0.086	0.968 ± 0.071	0.99 ± 0.059	0.998 ± 0.057	1.01 ± 0.088
TMOD3 (UniProt Q9NYL9)	0.878 ± 0.033	0.855 ± 0.044	1.03 ± 0.039	1.01 ± 0.029	1.02 ± 0.019	1.02 ± 0.026	1 ± 0.048	1.08 ± 0.04
UniProt Q96ES7	1.21 ± 0.22	1.12 ± 0.13	1.25 ± 0.19	1.14 ± 0.12	1.26 ± 0.11	1.17 ± 0.11	1.38 ± 0.32	1.12 ± 0.096
